These results are taken from PubChem BioAssay AID1578 (Sanford-Burnham Center for Chemical Genomics, 2009).

Each structure is given as a SMILES string. Among all 290,000 compounds or so, about 3,000 (1%) were called active. Rule as the data show it: active = inhibition mostly above about 36% (no sharp cut-off); inactive = mostly below about 34%. Shown is part of a subset that was picked to be rich in actives.

This experiment can be described thus: NOD1 signaling inhibitors, primary screen, cell-based, luminescence, uHTS (AID 1578).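 Also: HEK-293T reporter cells stimulated with the NOD1 agonist gamma-tri-DAP.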 The note with it: NOD1-driven NF-kB luciferase reporter cells, at 4 µM, active compounds read high. A general note: Reporter assays use an easily measured gene product as a stand-in for the process of interest.
As for `CC(=O)Nc1ccc(C2=NN(c3ccccc3)C(c3cccs3)C2)cc1` (stereo unspecified), the inhibition (in general, the relative decrease from the control value, in per cent) is -0.7% (inactive).

Regarding `CC1(O)CC(c2ccc(Cl)cc2)=NN1C(=O)c1ccc(Cl)cc1` (stereo unspecified), the inhibition is -27.7% (inactive).

As for `CCn1c(=O)c(C(=O)Nc2ccccc2S(N)(=O)=O)c(O)c2ccccc21`, the inhibition was -15.7% (inactive).

As for `O=C(N1CCN(c2ccccn2)CC1)C(Cl)(Cl)Cl`, the inhibition was 32.8% (inactive).

For the compound `Cc1cc(C)c(/C=C(\C#N)C(N)=S)c(C)c1`, the inhibition was 106% (active).

`Clc1ccccc1OCCn1cnc2ccccc21`: the inhibition was -21.1% (inactive).

Take `Cc1nnc(NC(=O)Nc2cccc(Cl)c2)s1`: the inhibition is -14.6% (inactive).

For `Cc1ccc(Sc2nnc(Cc3ccccc3)c3ccccc23)cc1`, the inhibition is 70% (active).

Take `O=C(O)c1ccc(N=Nc2c(-c3ccccc3)[nH]oc2=O)cc1`: the inhibition was -2.7% (inactive).

Turning to `O=C(c1cc2ccccn2n1)N1CCN(c2cccc(C(F)(F)F)c2)CC1`, the inhibition was 19.8% (inactive).

In the case of `CCN(CC)S(=O)(=O)c1ccc2c(c1)c(=O)c(C(=O)NCCOC)cn2C`, the inhibition is -12.6% (inactive).

`COC(=O)C1CN(C(=O)COc2ccccc2)c2ccccc2O1` (stereo unspecified): the inhibition is 15.9% (inactive).

For `c1ccc2c(c1)CCN(c1ncnc3nc[nH]c13)C2`, the inhibition was -40.8% (inactive).

With `Fc1ccc(Nc2nc(-c3ccncc3)nc3ccccc23)cc1`, the inhibition is 1.1% (inactive).

As for `CC1CCCN(S(=O)(=O)c2ccc(NC(=O)Cn3nnc(-c4ccccc4F)n3)cc2)C1` (stereo unspecified), the inhibition was -31.2% (inactive).

Regarding `CCC(O)(CC)C(=O)N/N=C/c1cc(Br)cc(Br)c1O`, the inhibition was 1.3% (inactive).

Turning to `O=C(Nc1ccc(Nc2ccccc2)cc1)C(Cl)Cl`, the inhibition was -5.4% (inactive).

As for `CC1Cc2ccccc2N1C(=O)CSc1nnc2c(n1)[nH]c1ccc(F)cc12` (stereo unspecified), the inhibition is 48.5% (active).

On to `Cc1nc2ccccc2c(=O)n1N`, for which the inhibition was -11.6% (inactive).

Turning to `Cc1ccc(S(=O)(=O)NC(Cc2ccccc2)C(=O)O)cc1` (stereo unspecified), the inhibition is -30.6% (inactive).

In the case of `Cc1cc(C)c2nc(NNC(=O)c3cc(-c4cccs4)nc4ccccc34)sc2c1`, the inhibition is -29.4% (inactive).

In the case of `CC(=O)Nc1cccc(NC(=O)c2ccc(C(=O)Nc3cccc(NC(C)=O)c3)nc2)c1`, the inhibition is -19.3% (inactive).

In the case of `CC(C)(Cc1ccc(O)cc1)NC(=O)SCc1ccccc1`, the inhibition is 72.6% (active).

Consider `O=c1nc(SCc2ccccc2Cl)nc(-c2ccc(Cl)cc2)[nH]1`, for which the inhibition is 57.8% (active).

As for `O=C(/C=C\Nc1ccc2c(c1)OCO2)c1ccccn1`, the inhibition is 70.6% (active).

Consider `COC(=O)c1cc(-c2ccccc2)sc1NC(=O)c1cc(C)on1`, for which the inhibition is -4.3% (inactive).

As to `CCCCCCCn1c(NC(=O)CC)nc2ccccc21`, the inhibition is 109% (active).

Consider `COC(=O)c1c(NC(=O)c2cccs2)sc2c1CCC(C)C2` (stereo unspecified), for which the inhibition is -32.6% (inactive).

For the compound `CCCc1nc2c([nH]1)c(=O)n(C)c(=O)n2C`, the inhibition is -7.1% (inactive).

In the case of `CC(O)[C@H]1CNC(=O)C(=O)N1CCCCC1CCCCC1` (stereo partly specified), the inhibition was -9.4% (inactive).

For the compound `CCC(C)(C)NC(=O)CN(C(=O)CNS(=O)(=O)c1ccc(F)cc1)c1ccc2c(c1)OCCO2`, the inhibition is -13% (inactive).

In the case of `Cc1[nH]c(=S)c(C#N)c(-c2ccco2)c1C(=O)N(C)C`, the inhibition is -29.8% (inactive).

Turning to `N#Cc1nc(Cc2ccccc2)oc1NCc1ccccc1Cl`, the inhibition is 57% (active).

In the case of `Cc1cc(C)c2c(N)c(C(=O)c3ccc(Br)cc3)oc2n1`, the inhibition was 68.7% (active).

Take `CCN(CC(=O)Nc1ccc2c(c1)OCCO2)S(=O)(=O)c1ccccc1`: the inhibition was -42.6% (inactive).

With `Oc1c(Br)cc(Br)c(/C=N/n2c(-c3ccccc3)n[nH]c2=S)c1Br`, the inhibition was 63.3% (active).

Turning to `O=C(NC(=S)Nc1ncccn1)c1ccc(Cl)cc1Cl`, the inhibition was -41.6% (inactive).

Take `Cc1cccn2c(=O)c3cc(S(=O)(=O)c4ccc(Br)cc4)c(=N)n(C4CCCC4)c3nc12`: the inhibition was -42.6% (inactive).

Consider `CC(C)CCN1CCN(Cc2cccc3nonc23)CC1CCO` (stereo unspecified), for which the inhibition was -23.9% (inactive).

For the compound `COc1cc2ncnc(Nc3ccc4c(c3)OCO4)c2cc1OC`, the inhibition was 16.8% (inactive).

As to `O=C(c1ccc(Cl)c(S(=O)(=O)N2CCCCC2)c1)N1CCCCC1`, the inhibition was -30.5% (inactive).

`O=C(Nc1ccc(C(=O)N2CCOCC2)cc1)Nc1cccc(Cl)c1`: the inhibition was -21.7% (inactive).

For the compound `CCCCn1c(SCC(=O)c2ccccc2)nc2ccsc2c1=O`, the inhibition is 21.6% (inactive).

As to `O=C(CCNS(=O)(=O)/C=C/c1ccccc1)NCCc1c[nH]c2ccccc12`, the inhibition was -0.1% (inactive).

Turning to `C=CCC1(CC=C)CCCN1C(=O)c1cc(COc2ccc(F)c(F)c2)on1`, the inhibition is -18.8% (inactive).

Take `CN(C)S(=O)(=O)c1ccc(-c2csc(N/N=C/c3ccc(O)cc3)n2)cc1`: the inhibition is 12.3% (inactive).

For `Clc1ncccc1-c1nnn(-c2ccccc2Br)n1`, the inhibition was -23.5% (inactive).

In the case of `CCOC(=O)c1c(N)sc(C(=O)Nc2ccccc2)c1C`, the inhibition was -18.7% (inactive).

Take `Cc1ccc(S(=O)(=O)N2CCCC2)cc1C(=O)NCc1ccccn1`: the inhibition is -26.2% (inactive).

`CC(=O)Oc1ccc2nc(/C=C/c3ccccc3)oc(=O)c2c1`: the inhibition was -9.3% (inactive).

On to `O=C(c1ccc(Cl)c(S(=O)(=O)N2CCCCCC2)c1)N1CCCC1`, for which the inhibition was 0.4% (inactive).

With `CCOC(=O)CNC(c1ccccc1)c1cc(Br)ccc1NC(C)=O` (stereo unspecified), the inhibition was -27.2% (inactive).

Take `COc1cccc(NC(=O)CC(=O)c2ccc([N+](=O)[O-])cc2)c1`: the inhibition was -3.4% (inactive).

Take `COc1cc(/C=C(\NC(C)=O)C(=O)NC(C)(C)CC(C)(C)C)ccc1OC(C)=O`: the inhibition was -17.3% (inactive).

For `N#Cc1c(C(F)(F)F)cc(-c2ccc(F)cc2)[nH]c1=O`, the inhibition is -17.2% (inactive).

Regarding `CC1=CC(C)(C)Nc2ccc(OC(=O)c3cccnc3)cc21`, the inhibition was 34.3% (inactive).
